Rows were chosen to be rich in hits. Some 27% of all compounds tested hit in one or more screens of this group.
CYP2C19 act: activators of human cytochrome P450 2C19; P33261; recombinant CYP2C19, luciferin-H EGE luminescence; active compounds read high; 0 = fully inhibited enzyme, 1 = untreated enzyme; activation factor at 5 µM; 96,000 tested, under 10 active; AID 1025;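 active = activation factor of at least 2 at 5 µM in the primary screen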;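 note: 0 = wells with 2.5 mM tranylcypromine and 1 = vehicle-only wells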
Target sequence (P33261 whole entry, looked up): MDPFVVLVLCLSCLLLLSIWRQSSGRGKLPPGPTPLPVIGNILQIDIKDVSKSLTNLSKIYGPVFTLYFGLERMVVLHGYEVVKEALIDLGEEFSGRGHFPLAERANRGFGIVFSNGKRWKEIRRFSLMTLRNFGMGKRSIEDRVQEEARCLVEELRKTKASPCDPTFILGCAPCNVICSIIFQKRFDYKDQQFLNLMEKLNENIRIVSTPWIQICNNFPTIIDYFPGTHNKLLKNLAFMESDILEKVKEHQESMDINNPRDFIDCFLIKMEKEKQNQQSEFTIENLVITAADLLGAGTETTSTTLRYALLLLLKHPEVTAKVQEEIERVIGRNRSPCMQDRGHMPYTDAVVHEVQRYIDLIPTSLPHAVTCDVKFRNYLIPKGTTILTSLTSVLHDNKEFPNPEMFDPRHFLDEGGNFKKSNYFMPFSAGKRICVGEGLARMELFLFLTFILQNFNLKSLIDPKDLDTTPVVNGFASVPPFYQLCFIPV
CYP2C9 activ: CYP2C9 (human) activation; activation factor at 5 µM; AID 1024; P11712; recombinant CYP2C9, luciferin-H conversion, luminescence; active compounds read high; factor 1 = untreated enzyme, 0 = blocked; 96,000 tested, 1.4% active;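 active = activation factor of 2 or more for CYP2C9 at a 5 µM dose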;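 note: 0 = sulfaphenazole-blocked wells and 1 = vehicle-only wells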
CYP2C19 inh: human CYP2C19 inhibition; P33261; CYP2C19 Supersomes, luciferin-H EGE luminescence, 30 min; inhibition, % at 5 µM; 96,000 tested, 21% active; AID 778;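 active = CYP2C19 inhibition above a set limit at 5 µM in the primary screen, cut at about 50% in these data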;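 note: plate controls were negative control wells for no effect and 2.5 mM tranylcypromine positive control for full effect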
sEH activator: increases human soluble epoxide hydrolase activity; P34913; purified human sEH enzymatic activity, activator screen; activation, % at 2 µM; 91,000 tested, 0.04% active; in the data active = activation above about 37%
CYP2C9 inhib: inhibitors of human CYP2C9 | CYP2C9 Supersomes, luciferin-H conversion, luminescence | 96,000 tested, 20% active | AID 777 | inhibition, % at 5 µM;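 active = blocking of liver enzyme CYP2C9 beyond about 50% at 5 µM, limit read from the data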
sEH inhibitor: soluble epoxide hydrolase (human) inhibition; AID 707; P34913; 91,000 tested, 0.34% active; recombinant human sEH enzymatic activity assay; inhibition, % at 2 µM; in the data active = inhibition above about 80%
Active calls of the source: *.

`O=C(O)CCSc1nc(C(F)(F)F)cc(=O)n1-c1ccccc1` gave CYP2C19 act 1, CYP2C9 activ 0.9, CYP2C19 inh 2, sEH activator 6, CYP2C9 inhib 12 and sEH inhibitor -3.
For COc1ccccc1OCc1nc2c3c(-c4ccccc4)c(-c4ccccc4)oc3ncn2n1 the results were sEH activator 18 and sEH inhibitor -20.
`COc1cc(/C=N/NC(=O)CCn2c3ccccc3c3ccccc32)ccc1O` gave CYP2C19 act 0.4, CYP2C9 activ 0.3, CYP2C19 inh 60*, sEH activator 14, CYP2C9 inhib 65* and sEH inhibitor -11.
Nn1c(SCC(=O)N2CCN(S(=O)(=O)c3ccccc3)CC2)nnc1-c1cccs1 was read as CYP2C19 act 1, CYP2C9 activ 1, CYP2C19 inh -2, sEH activator 11, CYP2C9 inhib -1 and sEH inhibitor -13.
CCc1cccc(NC(=O)CN(c2ccc(OC)cc2)S(=O)(=O)c2c(C)n[nH]c2C)c1 was read as CYP2C19 act 0.1, CYP2C9 activ 0.2, CYP2C19 inh 88* and CYP2C9 inhib 78*.
For Cn1c(=O)oc2cc(S(=O)(=O)NCCC(=O)N3CCc4ccccc43)ccc21 the results were CYP2C19 act 1.1, CYP2C9 activ 1.4, CYP2C19 inh -10 and CYP2C9 inhib -37.
For CCN(CC)c1ccc(CNc2ccc(Br)cn2)cc1 the results were CYP2C19 act 0.2, CYP2C9 activ 0.4, CYP2C19 inh 80*, sEH activator -4, CYP2C9 inhib 63* and sEH inhibitor 5.
O=C(Nc1ccc2nc(C3CC3)n(Cc3ccc(F)cc3)c(=O)c2c1)c1ccco1 was read as CYP2C19 act 0.4, CYP2C9 activ 0.3, CYP2C19 inh 56* and CYP2C9 inhib 67*.
C/C(N)=C(/C#N)C(=O)CSc1nnc(NC(C)C)s1 was read as CYP2C19 act 0.4, CYP2C9 activ 0.7, CYP2C19 inh 56*, sEH activator -11, CYP2C9 inhib 31 and sEH inhibitor 13.
For CC(=O)Nc1ccc(S(=O)(=O)N(C)c2ccccc2)cc1 the results were CYP2C19 act 0.7, CYP2C9 activ 0.8, CYP2C19 inh 31 and CYP2C9 inhib 16.
`CCC(=O)Nc1ccc(S(=O)(=O)NCc2ccco2)cc1` gave CYP2C19 act 0.8, CYP2C9 activ 1.1, CYP2C19 inh 18, sEH activator 8, CYP2C9 inhib -6 and sEH inhibitor -11.
`O=C(Cc1c[nH]c2ccccc12)Nc1nccs1` gave CYP2C19 act 0.5, CYP2C9 activ 0.8, CYP2C19 inh 55*, sEH activator -3, CYP2C9 inhib 21 and sEH inhibitor 3.
`Cc1cc(C(=O)OCC(=O)c2c(N)n(C)c(=O)n(C)c2=O)c(C)n1-c1ccccc1` gave CYP2C19 act 0.9, CYP2C9 activ 0.6, CYP2C19 inh 14, sEH activator -4, CYP2C9 inhib 36 and sEH inhibitor 1.
COc1cccc(N2CCN(c3c(C#N)c(C(F)(F)F)nn3C)CC2)c1 was read as CYP2C19 act 0.1, CYP2C9 activ 0.1, CYP2C19 inh 94*, sEH activator -4, CYP2C9 inhib 92* and sEH inhibitor 7.
CCn1c(SCC(=O)Nc2nc3c(s2)CCCC3)nc2c1c(=O)n(C)c(=O)n2C was read as CYP2C19 act 0.9, CYP2C9 activ 1, CYP2C19 inh 15 and CYP2C9 inhib -2.
For CC1=C(C(=O)Nc2ccc(C)cc2C)C(c2ccc([N+](=O)[O-])cc2)n2ncnc2N1 (centres undefined) the results were CYP2C19 act 0.8, CYP2C9 activ 1, CYP2C19 inh 16, sEH activator -7, CYP2C9 inhib 1 and sEH inhibitor 5.
CCOC(=O)c1cnc(SC)nc1Oc1cccc(NC(=O)c2ccc(C)cc2)c1 was read as CYP2C19 act 1, CYP2C9 activ 0.6, CYP2C19 inh 3, sEH activator -3, CYP2C9 inhib 40 and sEH inhibitor 4.
`CCc1nnc(NC(=O)CSc2nnc(-c3ccoc3C)n2-c2ccccc2)s1` gave CYP2C19 act 0.1, CYP2C9 activ 0.2, CYP2C19 inh 94*, sEH activator -8, CYP2C9 inhib 83* and sEH inhibitor 10.
O=C(Nc1ccc(F)c(F)c1)c1cc(S(=O)(=O)N2CCN(c3ccccn3)CC2)ccc1F was read as CYP2C19 act 0.9, CYP2C9 activ 0.7, CYP2C19 inh 11, sEH activator 5, CYP2C9 inhib 33 and sEH inhibitor -8.
